HT1080 IDH1KD tx – HT-1080 IDH1 knockdown cell toxicity (counter line); actives 2% (n = 360,000); HT-1080 IDH1 knockdown viability, ATP luminescence, 48 h; Potency, µM (top dose mostly 46.1 µM), for the others: at the highest dose activity, negative = toxicity, most hits filed as cytotoxic; AID 686971;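 also: potency is read from the fitted curve at half-maximal effect; 0% = DMSO wells and -100% = cell-free medium wells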
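Knockdown cells (IDH1KD HT-1080) received compounds 2 h after plating at 750 cells/well and were kept 48 h at 37 °C in 5% FBS RPMI. A CellTiter-Glo luminescence read gave % activity for curve fitting.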
HT1080-NT tox – kills 2HG-producing HT-1080-NT fibrosarcoma cells. actives 1.6% (n = 360,000). AID 686970. Potency, µM (titrated, usually from 46.1 µM), inactives show top-dose activity, negative = less viability, usual class: cytotoxic. HT-1080-NT fibrosarcoma viability, CellTiter-Glo ATP luminescence, 48 h;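 also: NT is the 2HG producing partner of a matched IDH1 knockdown line; potency is read from the fitted curve at half-maximal effect; 0% = DMSO-treated cells and -100% = media-only wells without cells; nearly all actives have a fitted effect of over 55% in size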
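HT-1080-NT; 750 cells/well; 5% FBS RPMI; 48 h compound, 37 degrees C; CellTiter-Glo luminescence; curve fitting and curve-class assignment.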
TDP1 cell CPT – DT40-hTDP1 cell growth loss with CPT. chicken DT40 Tdp1-/-;hTDP1 cells + 20 nM CPT, ATP luminescence, 48 h. actives 12% (n = 420,000). Potency, µM (doses to about 46.2 µM), for inactives: top-dose activity change, negative = growth inhibition, usual class: inhibitors; also: potency is read from the fitted curve at half-maximal effect; nearly all actives have a fitted effect of over 55% in size
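Cell growth measured by CellTiter-Glo luminescence after a minimum 48 h, 37 C compound exposure with 20 nM CPT in Tdp1-knockout DT40 cells stably expressing hTDP1, seeded 400/well; qHTS titration format.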
TDP1 cell noCPT – qHTS for Inhibitors of human tyrosyl-DNA phosphodiesterase 1 (TDP1): qHTS in cells in absence of CPT; DT40 Tdp1-/- hTDP1 cells, no CPT, ATP luminescence, 48 h; Potency, µM (highest dose often 46.2 µM), without a hit: at the highest dose activity change, negative = growth inhibition, actives largely listed as inhibitors; actives 15% (n = 420,000); AID 686978, 2013; also: potency is read from the fitted curve at half-maximal effect; nearly all actives have a fitted effect of over 55% in size
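Camptothecin absent (DMSO only). Human TDP1-complemented DT40 knockout cells, 400 cells/well, 37 °C for minimum 48 hr; ATP measured via CellTiter-Glo, 30 min dark incubation, luminescence.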
IL-1B inflam inh – blocks inflammasome-driven IL-1 beta release | THP-1 LPS/ATP IL-1B secretion, AlphaLISA, 16 h; active compounds read low | activity change, % at 57.5 µM | actives 4.7% (n = 360,000) | AID 743279; in the data active = activity change below about -50%; inconclusive = mostly about -30% to -49%
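THP-1 cells pretreated 1 hr with compounds (up to 57.5 uM final), then stimulated with LPS (250 ng/mL final) plus ATP (1.25 mM final); secreted IL-1B measured by AlphaLISA after 16 hr, decreased signal indicating inhibition.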
The depositor's hits bear a star; ? = inconclusive; · = not tested or not shown; [ ] = another dose, or the depositor's remark. Shown are actives, neighbours in structure and some others; about 19% of the full set was active somewhere. Unless noted, calls follow the shape of the dose curve; as a rule, active = well fitted curve in the direction sought with a large enough effect; inconclusive = small, poorly fitted or top-dose-only effect, or another doubt; inactive = no such curve, though single readings can be large; an effect the other way counts as inactive or inconclusive. Unless noted, % is scaled to controls: 0 for no effect and ±100 for the full control effect.

SMILES	HT1080 IDH1KD tx	HT1080-NT tox	TDP1 cell CPT	TDP1 cell noCPT	IL-1B inflam inh
O=C(NCc1ccc(Cl)cc1)C1CCN(S(=O)(=O)c2cc([N+](=O)[O-])ccc2Cl)CC1	-25%	-11%	23µM*	16µM*	-17
COc1cccc(-c2cc(C(=O)Nc3c(C)nn(Cc4ccccc4)c3C)no2)c1	?	-7%	?	18µM*	-28
COc1cccc(NC(=O)Cn2c(=O)n(-c3cccc(OC)c3)c(=O)c3c4c(sc32)CCCC4)c1	·	·	13µM*	18µM*	·
c1cncc(-c2nnc3sc(-c4ccco4)nn23)c1	-10%	?	-29%	-24%	-30
CCC(=O)NC(=S)NNC(=O)c1ccc(OC)cc1	?	-22%	29µM*	22µM*	56
CCC(CC)C(=O)Nc1ccc(Cl)c(Cl)c1	-9%	-3%	-29%	13µM*	13
O=C(Nc1cccc(-c2cn3ccccc3n2)c1)c1ccccc1	-14%	-11%	?	?	-68*
OC(c1ccccc1)c1ncc(-c2cccc(C(F)(F)F)c2)[nH]1 (stereo not drawn)	-5%	11%	?	?	3
NC(=O)CC(NC(=O)Cc1ccc(Br)cc1)c1ccc(N2CCc3ccccc3C2)c([N+](=O)[O-])c1 (stereo not drawn)	-14%	?	?	?	-7
Cc1ccccc1NC(=O)c1ccc(F)c(S(=O)(=O)NC2CCCC2)c1	·	·	6%	-10%	·
O=[N+]([O-])c1ccc(CSc2ccc(S(=O)(=O)N3CCCCC3)cn2)cc1	-11%	-11%	?	?	-50*
CC1(C(=O)NCc2ccc(Cl)cc2)CCN1C(=O)Cc1cccs1 (stereo not drawn)	0%	1%	?	?	-19
O=c1c2ccccc2cnn1Cc1n[nH]c(=S)n1-c1ccccc1	4%	16%	9%	-16%	-2
Nc1ccccc1C(=O)N/N=C1\C2CN3CCN(C2)CC1(c1ccccc1)C3	11%	-2%	8%	7%	7
CCCCc1nn2c(=O)cc(COC(=O)c3ccc(NC(=O)CCc4ccccc4)cc3)nc2s1	·	·	-8%	-1%	·
Cc1ccc(-c2nn3cnnc3c3ccccc23)cc1	-7%	-15%	?	?	30
Cc1ccc(S(=O)(=O)NNC(=O)c2cnn(-c3ccccc3)c2-n2cccc2)cc1	12%	10%	1.6µM*	1.5µM*	-3
Cc1cccc([C@@H]2[C@@H]3C(=O)N(Cc4ccccc4)C(=O)[C@@H]3[C@]3(Cc4ccccc4)C(=O)N(c4ccc(C(F)(F)F)cc4)C(=O)N23)c1	3%	3%	18µM*	16µM*	-1
C1=C(c2ccc3c(c2)CN(Cc2cccn2-c2ncccn2)CCO3)Cc2ccccc21	·	·	?	0%	·
O=C(NN1C(=O)/C(=C/C=C/c2ccco2)SC1=S)c1ccncc1	-7%	8%	-20%	-4%	-10
Cc1ccc(-c2csc(NC(=O)CN3CCOCC3)n2)cc1	?	?	16µM*	16µM*	16
COc1ccc(-c2csc3ncn(CC(=O)N4CCOCC4)c(=O)c23)cc1	-1%	1%	-7%	9%	24
CCN1CCN(c2oc(-c3ccccc3)nc2S(=O)(=O)c2ccc(C)cc2)CC1	14%	-2%	?	?	-56*
Cc1[nH]c(=O)n(C(C)C)c(=O)c1Br	-4%	-1%	0%	-11%	-2
O=C(c1ccccc1)c1ccc2nc(N3CCN(C(=O)c4ccco4)CC3)c3nncn3c2c1	-9%	6%	23µM*	13µM*	-20
SMILES	HT1080 IDH1KD tx	HT1080-NT tox	TDP1 cell CPT	TDP1 cell noCPT	IL-1B inflam inh
N#C/C(=C\c1ccccc1Br)C(=O)NC1CC1	-1%	-3%	?	-26%	-9
C(=C\c1c[nH]c2ccccc12)/c1cc[n+](C2CCCCC2)cc1	·	·	-12%	?	·
COc1ccc(/C=C2\C(=O)NC(=S)N2C(=O)c2ccc(F)cc2)cc1	9%	-11%	23µM*	18µM*	12
Cc1ccc(-c2nc(=Nc3c(C)cc(C)cc3C)sn2-c2ccccc2)cc1	·	·	5µM*	2.2µM*	·
COc1ccccc1N(C)S(=O)(=O)c1ccc(C(=O)Nc2ncc(C)s2)cc1	-15%	0%	?	?	-8
Cc1cccc(NCc2ccccc2O)c1C	-26%	-12%	-6%	-17%	1
Cc1ccc(CNC(=O)CCCc2c[nH]c3ccccc23)cc1	-3%	-1%	-19%	-21%	13
CC(C)c1ccc(/C=C2\SC(=O)N(CC(=O)NC3CCS(=O)(=O)C3)C2=O)cc1 (stereo not drawn)	?	-5%	23µM*	16µM*	-30
CCOC(=O)N1CCc2c(sc3c2c(=O)n(CCc2ccccc2)c(=O)n3Cc2ccc(C)cc2C)C1	·	·	?	23µM*	·
O=C(CN1C(=O)c2cccc3cccc1c23)N1CCc2ccccc2C1	-23%	-12%	21µM*	12µM*	-14
COc1ccc(N2CCN(C(=O)CCc3c(C)nc4cc(-c5ccc(OC)cc5OC)nn4c3C)CC2)cc1	·	·	21µM*	16µM*	·
Clc1nc(Cl)c2ncn(-c3ccccc3)c2n1	-25%	-1%	8.2µM*	13µM*	-103*
COc1ccc(CCNC(=O)c2ccc(Cl)cc2)cc1OC	3%	-7%	-8%	?	-19
COc1cccc(OC)c1C(=O)Nc1ccc2c(c1)CCCN2S(=O)(=O)c1ccc(C)cc1	1%	0%	?	?	-13
CCN(CC)CCNC(=O)c1ccc2c(c1NCCO)C(=O)c1ccccc1C2=O	?	?	16µM*	15µM*	-53*
Cc1cccnc1C(NC(=O)C1CCN(Cc2cn(C)c3ccccc23)CC1)c1ccc(Cl)cc1 (stereo not drawn)	?	12µM*	4.6µM*	4.6µM*	?
S=C(NCCN(C1CCCCC1)C1CCCC1)Nc1cccc(Cl)c1	16µM*	16µM*	?	16µM*	·
COc1ccc(C)cc1NC(=O)N1CCCn2nc(C)cc21	·	·	?	-28%	·
C=CCOC(=O)C1=C[C@@H](c2ccc(Br)cc2)[C@H](CCCO)[C@@H](OCC)O1	-5%	-2%	?	?	2
COc1ccc2cc(C(=O)/C=C/c3cc(OC)c(OC)c(OC)c3)ccc2c1	?	?	26µM*	21µM*	-62*
CCCc1n(CC(O)COC2CCCCC2)c2ccccc2[n+]1C (stereo not drawn)	-17%	-6%	7.3µM*	3.7µM*	-10

High-throughput results as filed in PubChem BioAssay.
